# D1 agonist: human D1 receptor agonism | P21728 | HEK293 T-REx D1 cells, calcium flux, agonist mode | activation, % at 2 µM | actives 1% (n = 360,000) | AID 504660; note: 0% is about no effect
# Target sequence (P21728 whole entry, looked up): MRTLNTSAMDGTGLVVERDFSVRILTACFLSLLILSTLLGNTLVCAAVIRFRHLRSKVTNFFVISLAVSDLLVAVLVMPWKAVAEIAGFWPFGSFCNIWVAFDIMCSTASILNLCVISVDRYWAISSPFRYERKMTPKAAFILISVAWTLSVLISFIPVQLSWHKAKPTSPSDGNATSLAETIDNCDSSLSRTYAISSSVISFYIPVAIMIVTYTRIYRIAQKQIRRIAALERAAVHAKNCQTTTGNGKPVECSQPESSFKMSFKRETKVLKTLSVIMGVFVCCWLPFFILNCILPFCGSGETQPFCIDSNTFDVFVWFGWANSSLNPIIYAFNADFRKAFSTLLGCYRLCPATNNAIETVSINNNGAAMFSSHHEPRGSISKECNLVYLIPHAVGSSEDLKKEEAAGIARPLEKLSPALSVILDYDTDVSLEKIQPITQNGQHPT
#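 Inducible HEK293 T-REx D1 cells, force-coupled to calcium signalling, were plated at 4000 cells/well with tetracycline and held overnight at 30 C. After no-wash calcium dye loading, compound-evoked calcium rise over 180 s flagged agonists.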
# D1 antagonist: antagonists of human D1 dopamine receptor. P21728. activity change, negative = inhibition, % at 10 µM. HEK293 TREx D1 cells, calcium flux, dopamine EC80; active compounds read low. AID 504652. actives 3.2% (n = 360,000); in the data active = activity change below about -30%; note: % is set by controls: 0 for no effect and ±100 for the full control effect
#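 Kinetic fluorescence of a calcium dye serves as the read-out. D1-expressing Hek293 Trex cells, induced overnight at 30 C, are exposed to compound for 180 s before an EC80 dopamine addition, then read 180 s further.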
# D1 PAM: potentiators of human D1 dopamine receptor. AID 504651. HEK293 TREx D1 cells, calcium flux, dopamine EC20 potentiation. P21728. actives 0.036% (n = 360,000). potentiation, % at 10 µM; in the data active = potentiation above about 30%; note: 0% is about no effect
# TRHR enhancer: TRH receptor (human) allosteric enhancement. P34981. TRHR cells, fluo-8 calcium fluorescence, EC20 TRH enhancement. enhancement, % at 2 µM. actives 0.66% (n = 360,000). AID 493056; in the data active = enhancement above about 30%; note: 0% is about no effect
#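 TRHR-expressing cells loaded with fluo-8 calcium dye were read kinetically (ex 480/em 530) during compound addition, then stimulated with an EC20 of TRH (10 nM final). Enhancement of the Gq-mediated intracellular calcium response was scored.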
# TRHR agonist: activates the human TRH receptor | TRHR cells, calcium flux fluo-8, FDSS agonist mode | P34981 | AID 493084 | actives 0.18% (n = 360,000) | activation, % at 2 µM; note: 0% is about no effect
#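 Steps: seed TRHR cells overnight; add fluo-8 no-wash Ca dye, RT 30 min–1.5 h; record 10 s baseline; pin-transfer compounds; monitor fluorescence 1 cycle/s for the agonist window. Calcium increases flag candidate agonists.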
# * = called active by the depositor; . = not tested or not shown. A selection: hits, their analogues and other compounds. The true share with any hit is near 4.7%. Cut-off read from the data, not from the text of the source, unless noted: active = activation above about 30%; inactive = the rest.
SMILES,D1 agonist,D1 antagonist,D1 PAM,TRHR enhancer,TRHR agonist
O=C(COc1cc(Cl)c(Cl)cc1Cl)Nc1ccncc1,-1,-30*,5,2,-1
Cc1cccc(Oc2ccc(NC(=O)C3=CC=CN4CCS(=O)(=O)N=C34)cc2)c1,13,-36*,-9,-4,0
COC(=O)C1=C(C)N(Cc2ccccc2)C(=NCCc2c[nH]c3ccccc23)N[C@H]1c1cccc(C(F)(F)F)c1,12,6,-4,2,1
CCCS(=O)(=O)c1ncc(Cl)c(C(=O)N(Cc2ccccc2)Cc2ccco2)n1,1,-43*,-3,-26,1
O=C(c1ccc2c(c1)CCN2S(=O)(=O)c1ccccc1)N1CCN(c2ccccc2)CC1,1,1,-5,33*,0
COc1ccc(Cl)cc1NC(=S)N1CCN(c2ccccn2)CC1,0,3,-1,32*,0
O=C(CN1C(=O)COc2ccc(S(=O)(=O)NC3CCCC3)cc21)Nc1ccc(F)c(Cl)c1,20,-5,-4,6,-1
O=C1OC(c2ccc(Cl)cc2)=C/C1=C/c1cccnc1,1,3,0,-3,0
COc1ccc(C(C)=O)cc1CSc1nc(NCCc2ccccc2)c2ccccc2n1,6,9,-4,1,0
C=CCc1ccccc1OCCSc1nc(-c2ccccc2F)nc2cc(=O)[nH]n12,4,-9,-8,-16,0
CCCc1ccc(C(C)NC(=S)NC2CCCCC2)cc1 (stereo unspecified),36*,-6,0,-5,3
CC(C)c1nn2c(=O)cc(COC(=O)CNC(=O)c3ccccc3)nc2s1,-2,-12,-6,-2,0
O=C(c1cccc(NS(=O)(=O)c2ccccc2)c1)N1CCN(c2ccccc2)CC1,1,0,1,12,0
COc1ccc(CNS(=O)(=O)c2ccc3c(c2)CC(C)N3C(=O)C2CC2)cc1 (stereo unspecified),10,-25,-6,-2,-1
Cc1ccc(NC(=O)c2ccc3c(c2)C(=O)N(c2ccccc2C)C3=O)nc1,16,-36*,.,0,0
COC(=O)C(Sc1nc(C)cc(C)c1C#N)c1ccccc1 (stereo unspecified),6,-32*,-7,-5,-1
COc1cc(C2NC(=O)c3c(sc4c3CCN(C)C4)N2)ccc1OC(=O)c1ccccc1 (stereo unspecified),38*,1,4,-6,22
CN1c2ccc(Cl)cc2-c2nc(SCC(=O)NCc3ccc(F)cc3)ncc2S1(=O)=O,3,8,-3,11,0
Cc1noc2ncnc(N3CCN(c4cccc(Cl)c4)CC3)c12,4,-34*,1,-3,0
N#C[C@@H]1N(Cc2ccccc2)C(=O)[C@H]2CC3C=CC21O3 (stereo partly specified),2,-32*,-8,-5,0
COc1ccc(/C=C2/SC(=S)N(NS(=O)(=O)c3ccc(C)cc3)C2=O)cc1,6,-47*,.,8,-1
CCOC(=O)c1c(C)[nH]c(C)c1S(=O)(=O)NCC1CCN(Cc2ccccc2F)CC1,0,35,2,-5,0
O=C(NCc1ccccc1)c1ccc(S(=O)(=O)N2CCCc3ccccc32)cc1,5,11,-10,-6,0
COc1cccc(NC(=O)Cc2c(O)c3ccccc3[nH]c2=O)c1,1,0,-12,31*,1
CCOc1cccc(C(=O)Nc2ccc(N3CCN(S(C)(=O)=O)CC3)cc2)c1,0,2,-7,-5,0
SMILES,D1 agonist,D1 antagonist,D1 PAM,TRHR enhancer,TRHR agonist
CCC(C)(C)NC(=O)C(c1ccncc1)N(Cc1cccs1)C(=O)Cn1nnc2ccccc21 (stereo unspecified),1,1,3,2,0
COc1ccc(C(=O)c2sc3nc(C)cc(-c4cccs4)c3c2N)cc1OC,82*,31,0,-12,21
O=[S+]([O-])(c1ccc2c(c1)OCCO2)N1CCN([S+](=O)([O-])c2cc(Cl)ccc2F)CC1,1,-12,17,-4,2
COc1ccccc1CNC(=O)c1cc2cccc3c2n1CCS3,3,-14,-1,-2,0
COc1ccc(C(=O)n2cc(C(=O)c3cc(C)ccc3O)cn2)cc1,3,2,-3,1,0
Cc1cc(/C=C2\SC(=S)NC2=O)c(C)n1C1CC1,21,-10,-5,-8,14
O=C(CCCCCn1c(=O)[nH]c2ccccc2c1=O)NCCCN1CCN(c2ccccc2F)CC1,1,-91*,-3,-2,-1
COC(=O)[C@H]1[C@H]2C[C@@H]3c4[nH]c5cc(OC)ccc5c4CCN3C[C@H]2C[C@@H](OC(=O)c2ccc(N)cc2)[C@@H]1OC,3,-66*,4,15,2
Cc1ccc(OCCCn2ccnc2)c(Br)c1,5,-68*,-7,7,0
Cc1ccc(NC(=O)N2CCC(CN3CCCCC3)CC2)c(Cl)c1,-2,6,-1,0,1
O=C(NCCN1C(=O)S/C(=C\c2ccc(Cl)c(Cl)c2)C1=O)c1cnccn1,-1,-5,-1,-3,1
Cc1cc(NC(=O)CN2C(=O)NC(C)(c3ccc(OC(F)F)cc3)C2=O)no1 (stereo unspecified),33*,4,-6,1,4
CC1=C(C(=O)NC2CCCc3c2cnn3-c2cccc(C)c2C)OCCO1 (stereo unspecified),18,-15,-8,-3,0
CCOC(=O)c1cccc(NC(=O)[C@@H](c2ccccc2)N2Cc3ccccc3C2=O)c1,5,-5,-4,-6,1
O=C(NCC1CCCO1)c1ccc(NC(=O)c2cc(F)c(F)cc2Cl)cc1 (stereo unspecified),4,-2,-3,33*,1
CC(C)CN(C(=O)COC(=O)CCc1c[nH]c2ccccc12)c1c(N)n(Cc2ccccc2)c(=O)[nH]c1=O,5,6,-1,-2,0
CCCN1Cc2cccc(C(=O)Nc3ccc(OC)cc3OC)c2C1=O,0,-5,-3,9,0
COC(=O)c1c(-c2cccs2)csc1NC(=O)COc1c(C)ccc(C)c1C,4,7,1,1,1
COc1ccc(OC)c(-n2cnc3cc(C(=O)NC4CCCCCC4)ccc32)c1,-1,-11,-2,1,-1
Cc1cccc(N2CCN(C(=O)C3CCCN(S(=O)(=O)c4ccc5c(c4)oc(=O)n5C)C3)CC2)c1C (stereo unspecified),4,-31*,-2,-6,-1
COc1ccc(Cc2nc(-c3ccc(-n4cccc4)cc3)no2)cc1,14,2,-1,-1,2
COc1ccc(/C(C)=N/NC(=O)c2nnn(-c3nonc3N)c2-c2ccccc2)cc1,50*,30,-5,12,16
O=C(COC(=O)c1ccc([N+](=O)[O-])cc1)NC1CCCC1,1,-45*,-5,-5,-1

# High-throughput results from PubChem BioAssay.
